Measured values published in PubChem BioAssay (NCATS).
Results filed as inconclusive are left out. Calls of active or inactive are those of the source. Unless noted, the call rests on the fitted dose curve; in most records, active means well fitted curve in either direction with a large enough effect (not every such curve was filed as active); inconclusive means small, poorly fitted or top-dose-only effect, or another doubt; inactive means flat fitted curve, though single readings scatter.

Tests used:
[1] = AP1 Signaling Pathway (AID 357); conditions: ME-180 AP-1-bla reporter, EGF-induced, beta-lactamase ratio, 5 h; at 17.2 µM (top of the series) unless noted;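 further: ME-180 reporter cells stimulated with EGF at its EC50 level; on the % scale 0 is the no-effect control and ±100 the full control effect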
Method in brief: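 Cells are seeded overnight, exposed to compound titrations and an EC50 level of EGF for 5 hours at 37 °C, then loaded with CCF4 dye for 2.5 hours. Beta-lactamase activity under the AP-1 element is read as a blue/green ratio.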

[2] = NFAT Signaling Pathway (AID 444); conditions: Jurkat NFAT-bla M1, carbachol, beta-lactamase ratio, 5 h; at 17.2 µM (top of the series) unless noted;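 further: carbachol stimulus at about its EC50 of 1 µM final; on the % scale 0 is the no-effect control and ±100 the full control effect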
Method in brief: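 Jurkat cells carrying an NFAT-driven β-lactamase reporter and co-transfected muscarinic M1 receptor were treated with compound plus carbachol (1 uM final, an EC50 level) for 5 h at 37 °C. CCF4 loading followed for 1 h at RT; 460/530 nm ratio gave %activity.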

[3] = Stat Signaling Pathway (AID 446); conditions: ME-180 SIE beta-lactamase reporter, IL-6 stimulated, 5 h; at 17.2 µM (top of the series) unless noted;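 further: ME-180 cervical cancer cells given 40 pM IL-6 alongside compound; SIE-controlled beta-lactamase reporter measured as 460/530 nm FRET emission ratio; on the % scale 0 is the no-effect control and ±100 the full control effect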
Method in brief: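 Screening format detects activators and inhibitors alike: ME-180 SIE-bla cells stimulated at 40 pM IL-6 for 5 hrs with compound, then dual-emission beta-lactamase read at 405 nm excitation.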

[4] = target: Glucocorticoid receptor (Homo sapiens) (UniProt P04150); assay: GR-GFP Redistribution (AID 450;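 active means compounds whose dose series gives a full or clear partial fitted curve of increased nuclear translocation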; further: potency means the concentration at half of the fitted maximal effect)
[5] = target: Mitogen-activated protein kinase 10 (Mus musculus) (UniProt Q61831); assay: JNK3 AlphaScreen Assay (AID 530);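 further: kinase came from lysate of stimulated human HepG2 cells; signal reports phosphorylation of biotinylated GST-cJun 1-79 at Ser73 with 10 µM ATP; on the % scale 0 is the no-effect control and ±100 the full control effect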
Method in brief: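 Inhibitors reduce antibody binding to phosphorylated biotin-cJun, lowering AlphaScreen luminescence. Lysates from HepG2 cells pre-activated by IL-1beta plus TNF-alpha supplied JNK3; compounds were titrated.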

[6] = target: 3',5'-cyclic-AMP phosphodiesterase 4B (Homo sapiens) (UniProt Q07343); assay: qHTS Assay for Inhibitors of PDE-IV (AID 607; active means well fitted activation curve with a large enough effect in the main read-out, with a control signal flat, not every such curve was filed as active; further: % of control where 0% means no effect)
Method in brief: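 The readout is membrane depolarisation from a cAMP-sensing CNG channel, detected with a potential dye at ex 535/em 590. Cells were HEK293-derived (endogenous PDE-IV) at 1000 cells/well, titrated up to 22.9 uM final.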

[7] = target: Guanine nucleotide-binding protein G(i) subunit alpha-1 (Homo sapiens) (UniProt P63096); assay: qHTS Assay for Inhibitors of RGS12 GoLoco Motif Activity (Green Fluorophore) (AID 879; active means well fitted curve in the direction sought with a large enough effect; an effect the other way counts as inactive or inconclusive;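 further: 0% = labeled peptide with Gαi1 and full inhibition = labeled peptide alone without protein; negative values mean loss of peptide binding seen as reduced polarization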)
Method in brief: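 Fluorescence polarization assay: 50 nM Gαi1 with 10 nM FITC-labeled RGS12 GoLoco peptide in 10 mM Tris pH 7.5, 150 mM NaCl, 0.1 mM GDP, 0.05% NP40, 10 min at room temperature with compound.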

[8] = qHTS Assay for Identification of Small Molecule Antagonists for NFkB Signaling Pathway (AID 895; active means well fitted inhibition curve with a large enough effect in the signal ratio, with a control signal flat, not every such curve was filed as active; the % refers to the signal ratio; further: on the % scale 0 is the no-effect control and ±100 the full control effect)
Method in brief: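 NFkB-bla ME-180 cervical carcinoma cells with beta-lactamase reporter under NFkB response element; compounds added, then TNF alpha at 10 pM final (EC50), 5 h at 37 C. LiveBLAzer substrate 2 h, room temperature; emission 460/530 nm at 405 nm excitation.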

[9] = qHTS Assay for Identification of Small Molecule Agonists for Thrombopoietin (TPO) Signaling Pathway (AID 917; active means well fitted curve in the direction sought with a large enough effect; an effect the other way counts as inactive or inconclusive; further: on the % scale 0 is the no-effect control and ±100 the full control effect)
Method in brief: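 IL-3-dependent murine pro-B Ba/F3 cells, stably transfected with human TPO receptor and GpIIb-promoter luciferase, are incubated 24 hrs at 37 C with test compound and 26 pM TPO; luciferase signal is read after 10 min at room temperature.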

[10] = target: Pyruvate kinase (Leishmania mexicana) (UniProt Q27686); assay: qHTS Validation Assay for Inhibitors of Leishmania Mexicana Pyruvate Kinase (AID 945; active means well fitted curve in the direction sought with a large enough effect; an effect the other way counts as inactive or inconclusive;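 further: 0% = DMSO only neutral control wells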)
Method in brief: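 Eight-point qHTS titrations; enzyme 0.2 nM LmPYK (E451W mutant); substrates 0.5 mM PEP, 0.1 mM ADP; 7 mM MgCl2; 1 h room temperature; PKLight luminescence normalized to neutral control.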

[11] = target: Pyruvate kinase PKM (Homo sapiens) (UniProt P14618); assay: qHTS Assay for Activators of Human Muscle Pyruvate Kinase (AID 954; active means well fitted curve in the direction sought with a large enough effect, not every such curve was filed as active;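 further: 0% = uninhibited enzyme and -100% = no enzyme or full thiadiazolimine inhibition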)
Method in brief: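 Reaction: 0.1 nM purified PKM2 with 0.5 mM phosphoenolpyruvate and 0.1 mM ADP, room temperature, 1 h. Readout: luciferase-based ATP luminescence after stop reagent. Activators judged against a 0.3 nM enzyme column.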

[12] = target: Alpha-galactosidase A (Homo sapiens) (UniProt P06280); assay: Counterscreen for Glucocerebrosidase Inhibitors: qHTS Assay for Human alpha-Galactosidase at pH 4.5 (AID 992; active means well fitted curve in the direction sought with a large enough effect; an effect the other way counts as inactive or inconclusive; further: 0% is about no effect)
Method in brief: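 Concentration-response curves (0.7 nM to 77 uM final) were modeled with the Hill equation to give AC50. Reactions: 2 nM enzyme, 80 uM fluorogenic alpha-galactoside, pH 4.5 citric acid buffer, 20 min, room temperature.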

[13] = target: alpha-glucosidase (Oryza sativa, rice) (UniProt Q653V4); assay: Counterscreen for Glucocerebrosidase Inhibitors: qHTS Assay for Rice alpha-Glucosidase at pH 5.0 (AID 997; active means well fitted curve in the direction sought with a large enough effect; an effect the other way counts as inactive or inconclusive;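 further: 0% = full activity with enzyme and -100% = basal without enzyme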)
Method in brief: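 Rice alpha-glucosidase (4 nM final) with 400 uM 4-methylumbelliferyl-alpha-D-glucopyranoside in citrate buffer pH 5.0, 20 min at room temperature, stopped at pH 10; fluorescence 365/440 nm, compounds 0.7 nM–77 uM, AC50 from Hill fits.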

[14] = qHTS Assay for Identification of Small Molecule Agonists for Hypoxia Response Element Signaling Pathway (AID 914; active means well fitted activation curve with a large enough effect in the signal ratio, with a control signal flat, not every such curve was filed as active; the % refers to the signal ratio; further: % of control where 0% means no effect); conditions: ME-180 (cervical carcinoma) HRE-bla reporter, beta-lactamase ratio, CoCl2, 17 h; activation: active compounds read high
Method in brief: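 HRE-bla ME-180 assay for agonist-like enhancement of an EC50 CoCl2 stimulus: 17 h at 37 degrees Celsius, CCF4 for 2.5 h, ratiometric 460/530 nm signal converted to %Activity and fitted to AC50.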

Sequence of Glucocorticoid receptor (Homo sapiens) (P04150 whole entry, looked up): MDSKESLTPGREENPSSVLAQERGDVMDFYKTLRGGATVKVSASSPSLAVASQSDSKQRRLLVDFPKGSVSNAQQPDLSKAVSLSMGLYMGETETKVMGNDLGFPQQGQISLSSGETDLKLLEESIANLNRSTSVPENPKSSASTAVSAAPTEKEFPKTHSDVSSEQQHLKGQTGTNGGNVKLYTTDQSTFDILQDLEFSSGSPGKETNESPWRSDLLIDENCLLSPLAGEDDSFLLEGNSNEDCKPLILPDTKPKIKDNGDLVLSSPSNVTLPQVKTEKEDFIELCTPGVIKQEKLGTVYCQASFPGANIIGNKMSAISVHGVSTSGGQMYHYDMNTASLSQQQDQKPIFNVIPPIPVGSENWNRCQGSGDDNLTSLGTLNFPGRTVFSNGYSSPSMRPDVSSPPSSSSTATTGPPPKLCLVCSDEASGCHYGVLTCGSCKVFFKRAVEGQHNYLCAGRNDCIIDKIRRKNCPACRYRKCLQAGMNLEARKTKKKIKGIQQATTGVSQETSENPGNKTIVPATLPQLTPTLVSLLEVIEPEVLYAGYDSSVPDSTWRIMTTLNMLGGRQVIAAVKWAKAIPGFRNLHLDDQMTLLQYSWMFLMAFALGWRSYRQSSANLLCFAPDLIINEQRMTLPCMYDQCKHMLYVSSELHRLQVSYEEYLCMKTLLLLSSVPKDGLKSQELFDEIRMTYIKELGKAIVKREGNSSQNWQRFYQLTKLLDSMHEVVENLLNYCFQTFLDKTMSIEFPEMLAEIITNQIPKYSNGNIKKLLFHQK
Sequence of Pyruvate kinase PKM (Homo sapiens) (P14618 whole entry, looked up): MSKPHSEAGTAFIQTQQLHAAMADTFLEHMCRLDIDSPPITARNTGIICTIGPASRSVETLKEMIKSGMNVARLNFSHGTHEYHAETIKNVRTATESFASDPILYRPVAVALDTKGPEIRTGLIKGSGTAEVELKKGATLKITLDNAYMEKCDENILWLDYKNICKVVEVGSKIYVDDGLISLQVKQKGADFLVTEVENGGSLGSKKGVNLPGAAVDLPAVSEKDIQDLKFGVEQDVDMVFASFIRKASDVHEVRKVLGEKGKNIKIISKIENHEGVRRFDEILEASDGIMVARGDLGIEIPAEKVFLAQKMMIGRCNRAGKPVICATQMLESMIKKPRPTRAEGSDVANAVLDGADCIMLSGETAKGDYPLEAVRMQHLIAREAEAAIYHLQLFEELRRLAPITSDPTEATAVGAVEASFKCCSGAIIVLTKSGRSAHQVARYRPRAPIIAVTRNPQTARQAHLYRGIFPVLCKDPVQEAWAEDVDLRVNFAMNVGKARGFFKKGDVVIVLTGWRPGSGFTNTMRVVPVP
Sequence of Alpha-galactosidase A (Homo sapiens) (P06280 whole entry, looked up): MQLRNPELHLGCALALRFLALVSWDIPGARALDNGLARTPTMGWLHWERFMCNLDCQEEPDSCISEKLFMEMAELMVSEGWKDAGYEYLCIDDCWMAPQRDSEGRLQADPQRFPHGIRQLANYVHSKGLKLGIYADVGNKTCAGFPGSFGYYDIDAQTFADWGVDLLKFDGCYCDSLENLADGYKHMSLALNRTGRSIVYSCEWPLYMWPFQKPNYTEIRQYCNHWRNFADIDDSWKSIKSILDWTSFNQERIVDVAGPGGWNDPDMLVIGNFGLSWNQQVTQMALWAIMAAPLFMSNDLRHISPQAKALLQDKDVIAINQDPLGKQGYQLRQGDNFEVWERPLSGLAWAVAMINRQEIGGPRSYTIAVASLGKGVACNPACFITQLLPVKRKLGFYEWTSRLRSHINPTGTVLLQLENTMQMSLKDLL
Sequence of 3',5'-cyclic-AMP phosphodiesterase 4B (Homo sapiens) (Q07343 whole entry, looked up): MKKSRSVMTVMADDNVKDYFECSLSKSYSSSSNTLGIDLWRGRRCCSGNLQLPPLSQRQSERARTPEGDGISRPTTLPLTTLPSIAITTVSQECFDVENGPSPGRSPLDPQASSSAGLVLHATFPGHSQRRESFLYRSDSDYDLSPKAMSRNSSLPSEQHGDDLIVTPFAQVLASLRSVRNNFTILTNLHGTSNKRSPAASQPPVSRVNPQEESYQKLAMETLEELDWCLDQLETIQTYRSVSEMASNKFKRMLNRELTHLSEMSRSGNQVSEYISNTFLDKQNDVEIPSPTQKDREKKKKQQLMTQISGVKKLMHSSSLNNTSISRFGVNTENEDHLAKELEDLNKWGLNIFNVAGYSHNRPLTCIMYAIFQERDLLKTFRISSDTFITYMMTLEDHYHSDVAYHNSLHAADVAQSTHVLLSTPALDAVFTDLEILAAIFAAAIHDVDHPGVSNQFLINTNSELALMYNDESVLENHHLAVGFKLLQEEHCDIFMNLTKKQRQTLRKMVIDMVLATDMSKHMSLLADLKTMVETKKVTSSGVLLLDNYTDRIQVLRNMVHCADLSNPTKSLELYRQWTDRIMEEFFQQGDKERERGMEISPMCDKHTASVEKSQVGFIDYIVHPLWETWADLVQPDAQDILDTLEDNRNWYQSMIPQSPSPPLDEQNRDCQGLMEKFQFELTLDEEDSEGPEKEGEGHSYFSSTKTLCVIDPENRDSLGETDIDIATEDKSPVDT
Sequence of Pyruvate kinase (Leishmania mexicana) (Q27686 2-499 E452W): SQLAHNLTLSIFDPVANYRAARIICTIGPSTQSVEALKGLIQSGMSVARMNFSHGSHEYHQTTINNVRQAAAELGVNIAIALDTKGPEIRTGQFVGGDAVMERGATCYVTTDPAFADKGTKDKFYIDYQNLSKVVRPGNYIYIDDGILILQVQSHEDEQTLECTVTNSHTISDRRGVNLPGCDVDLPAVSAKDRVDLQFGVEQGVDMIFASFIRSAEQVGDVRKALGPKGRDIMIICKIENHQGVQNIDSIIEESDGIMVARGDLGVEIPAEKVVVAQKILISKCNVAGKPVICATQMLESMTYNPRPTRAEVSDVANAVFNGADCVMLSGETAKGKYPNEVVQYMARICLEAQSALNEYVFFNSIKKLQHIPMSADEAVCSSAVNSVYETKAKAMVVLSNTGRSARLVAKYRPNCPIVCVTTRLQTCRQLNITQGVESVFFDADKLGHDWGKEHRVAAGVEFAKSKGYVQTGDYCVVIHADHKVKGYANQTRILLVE
Sequence of Guanine nucleotide-binding protein G(i) subunit alpha-1 (Homo sapiens) (P63096 whole entry, looked up): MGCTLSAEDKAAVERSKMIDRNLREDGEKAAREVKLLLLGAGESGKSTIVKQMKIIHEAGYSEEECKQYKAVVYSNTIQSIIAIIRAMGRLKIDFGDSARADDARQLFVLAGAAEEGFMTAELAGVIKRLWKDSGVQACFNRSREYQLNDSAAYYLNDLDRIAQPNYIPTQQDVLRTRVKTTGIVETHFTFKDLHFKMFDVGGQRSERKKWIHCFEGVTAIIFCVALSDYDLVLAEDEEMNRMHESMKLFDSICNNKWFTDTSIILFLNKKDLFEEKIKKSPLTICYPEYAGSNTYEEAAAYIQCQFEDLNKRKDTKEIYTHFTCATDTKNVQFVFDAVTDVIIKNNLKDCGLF

O=C(O)[C@@H]1CCCN[C@H]1C(=O)O
inactive: activity change, negative = inhibition [1] 13% [at 38 µM] | activity change, negative = inhibition [2] -7.71% [at 38 µM] | activity, negative = inhibition [3] -12.9% [at 38 µM] | Potency [4] > 46 µM | Potency [5] | Potency [6] | outcome [7] | Potency [8] | Potency [9] | Potency [10] | outcome [11] | outcome [12] | outcome [13]

O=C(O)CC(NC(=O)COc1ccc(Cl)cc1Cl)C(=O)O (stereo not drawn)
inactive: activity change, negative = inhibition [1] 7.75% | activity change, negative = inhibition [2] 6.45% | activity, negative = inhibition [3] 1.25% | Potency [4] > 20.6 µM | activation [14] 3.63%

CCC(C(=O)Nc1ncn[nH]1)(C(F)(F)F)C(F)(F)F
inactive: activity change, negative = inhibition [1] 3.02% | activity change, negative = inhibition [2] -11.9% | activity, negative = inhibition [3] 13% | Potency [4] > 20.6 µM | activation [14] -10.1%

O=C(NCc1cccnc1)c1ccc(=O)oc1
inactive: activity change, negative = inhibition [1] 10.5% | activity change, negative = inhibition [2] -0.473% | activity, negative = inhibition [3] 0.949% | Potency [4] > 20.6 µM | activation [14] 10.6%

O=C1CSC(=Nc2ccc(O)cc2)N1c1ccc(O)cc1
inactive: activity change, negative = inhibition [1] 24.5% | activity change, negative = inhibition [2] -9.67% | activity, negative = inhibition [3] 13.7% | Potency [4] > 20.6 µM | activation [14] -9.31%

CCOc1cccc(N2C(=O)CC(N(CCc3ccc(OC)c(OC)c3)C(=O)CC)C2=O)c1 (stereo not drawn)
inactive: activity change, negative = inhibition [1] -28.7% | activity change, negative = inhibition [2] 0.637% | activity, negative = inhibition [3] 3.67% | Potency [4] > 20.6 µM | activation [14] 11%

Cc1cccc(OCC(=O)NCC(=O)n2nc(C)cc2C)c1
inactive: activity change, negative = inhibition [1] 2.67% | activity change, negative = inhibition [2] 12.1% | activity, negative = inhibition [3] 4.06% | Potency [4] > 20.6 µM | activation [14] 14.3%

CC1(C)CC(=O)C=C(N=CC2=C(O)CC(C)(C)CC2=O)C1
inactive: activity change, negative = inhibition [1] 4.05% | activity change, negative = inhibition [2] -11.2% | activity, negative = inhibition [3] 12.2% | Potency [4] > 20.6 µM | activation [14] -17.7%

COc1ccc(C2C(C(C)=O)=C(O)C(=O)N2c2nccs2)cc1OC (stereo not drawn)
inactive: activity change, negative = inhibition [1] -6.01% | activity change, negative = inhibition [2] 21.8% | activity, negative = inhibition [3] 3.64% | Potency [4] > 20.6 µM | activation [14] -13.7%

Cc1cc(=O)oc(C)c1C(=O)Nc1cccc2nonc12
inactive: activity change, negative = inhibition [1] -1.38% | activity change, negative = inhibition [2] 11.1% | activity, negative = inhibition [3] -0.713% | Potency [4] > 20.6 µM | activation [14] 1.4%

Cn1c(NCCCO)nc2c1c(=O)n(Cc1ccccc1F)c(=O)n2C
inactive: activity change, negative = inhibition [1] -2.43% | activity change, negative = inhibition [2] 8.23% | activity, negative = inhibition [3] -2.21% | Potency [4] > 20.6 µM | activation [14] -5.37%

CN1c2ccccc2-c2nc3ccccc3n2C1c1ccco1 (stereo not drawn)
inactive: activity change, negative = inhibition [1] 5.2% | activity change, negative = inhibition [2] -6.44% | activity, negative = inhibition [3] -0.11% | Potency [4] > 20.6 µM | activation [14] -8.71%

CCCC(CCC(=O)Nc1ccc(C(=O)OCC)cc1)C(=O)O (stereo not drawn)
inactive: activity change, negative = inhibition [1] 4.36% | activity change, negative = inhibition [2] 0.831% | activity, negative = inhibition [3] 3.58% | Potency [4] > 20.6 µM | activation [14] 10%

CCSC(SCC)[C@H](O)[C@@H](O)[C@H](O)[C@H](O)CO
inactive: activity change, negative = inhibition [1] -0.356% | activity change, negative = inhibition [2] 8.22% | activity, negative = inhibition [3] 10.1% | Potency [4] > 20.6 µM | activation [14] 9.48%

COC(=O)C1=C(N)Oc2cc(C)oc(=O)c2C1c1ccncc1 (stereo not drawn)
inactive: activity change, negative = inhibition [1] -9.84% | activity change, negative = inhibition [2] 4.62% | activity, negative = inhibition [3] 0.284% | Potency [4] > 20.6 µM | activation [14] 12.2%

CCC(=O)N(Cc1cccs1)C1CCOC(C)(C)C1 (stereo not drawn)
inactive: activity change, negative = inhibition [1] -6.24% | activity change, negative = inhibition [2] -16.2% | activity, negative = inhibition [3] -2.05% | Potency [4] > 20.6 µM | activation [14] -1.46%

CCCCOc1ccc(CSC(CC(=O)O)C(=O)O)cc1 (stereo not drawn)
inactive: activity change, negative = inhibition [1] 11.3% | activity change, negative = inhibition [2] 11.2% | activity, negative = inhibition [3] 1.48% | Potency [4] > 20.6 µM | activation [14] 26.9%

Cc1ccc(S(=O)(=O)N(CC(O)CN2CCOCC2)c2cc(Cl)ccc2Cl)cc1 (stereo not drawn)
inactive: activity change, negative = inhibition [1] 0.294% | activity change, negative = inhibition [2] -11% | activity, negative = inhibition [3] -1.96% | Potency [4] > 20.6 µM | activation [14] 11.1%

Cc1cc(/C=N\O)c(C)n1-c1ccncc1
inactive: activity change, negative = inhibition [1] 0.0567% | activity change, negative = inhibition [2] 23.9% | activity, negative = inhibition [3] -5.06% | Potency [4] > 20.6 µM | activation [14] 1.93%

CC(=O)CCn1c(=O)n(CCC(C)=O)c(=O)n(CCC(C)=O)c1=O
inactive: activity change, negative = inhibition [1] 5.12% | activity change, negative = inhibition [2] 6.61% | activity, negative = inhibition [3] -1.84% | Potency [4] > 20.6 µM | activation [14] 11.1%

CCN(CC)CCNc1nc2c(c(=O)[nH]c(=O)n2C)n1CCOc1ccccc1
inactive: activity change, negative = inhibition [1] -3.03% | activity change, negative = inhibition [2] -7.16% | activity, negative = inhibition [3] 8.2% | Potency [4] > 20.6 µM | activation [14] 0.547%
